# PKM2 inhibitor: blocks activity of human pyruvate kinase M2 | P14618 | purified PKM2, ATP generation, Kinase-Glo luminescence | Potency, µM (top dose mostly 57.5 µM), actives largely listed as inhibitors | 260,000 tested, 0.058% active | AID 1634; note: nearly all actives have a fitted effect of over 60% in size
# Target sequence (P14618 whole entry, looked up): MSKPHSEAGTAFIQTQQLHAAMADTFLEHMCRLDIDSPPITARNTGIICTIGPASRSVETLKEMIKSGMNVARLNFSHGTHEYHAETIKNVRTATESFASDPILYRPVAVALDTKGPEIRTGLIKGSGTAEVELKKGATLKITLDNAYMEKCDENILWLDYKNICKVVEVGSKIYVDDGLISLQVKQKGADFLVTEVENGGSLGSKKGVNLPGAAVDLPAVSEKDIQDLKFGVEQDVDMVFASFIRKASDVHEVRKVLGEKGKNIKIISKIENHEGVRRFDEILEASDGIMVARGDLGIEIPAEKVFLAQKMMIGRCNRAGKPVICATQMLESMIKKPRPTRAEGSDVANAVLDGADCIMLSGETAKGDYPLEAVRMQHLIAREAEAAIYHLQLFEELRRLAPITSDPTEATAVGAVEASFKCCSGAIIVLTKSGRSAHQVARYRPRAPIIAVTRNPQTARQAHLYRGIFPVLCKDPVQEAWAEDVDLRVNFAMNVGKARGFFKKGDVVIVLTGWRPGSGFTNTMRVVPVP
#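 Coupled luciferase luminescence (Kinase-Glo) detects ATP generated from 0.1 mM ADP and 0.5 mM PEP in imidazole buffer pH 7.2 with KCl, MgCl2; 1 h at room temperature. Enzyme at intermediate activity; normalized to uninhibited and no-enzyme controls.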
# PKM2 inh dose: confirmation of human pyruvate kinase M2 inhibitors, concentration-response; purified hPK-M2, Kinase-Glo ATP luminescence, 1 h; 55 tested, 50% active; shares compounds with PKM2 inhibitor; Potency, µM (top dose mostly 57.5 µM), usual class: inhibitors
# PKM2 FLuc cs: blocks firefly luciferase, flagging PKM2 inhibitor artifacts. Potency, µM (highest dose often 57.5 µM), usual class: inhibitors. 55 tested, 30% active. Kinase-Glo firefly luciferase, luminescence, 8 min. shares compounds with PKM2 inhibitor
# PKM2 inh LDH: confirmation of human pyruvate kinase M2 inhibitors, coupled readout | shares compounds with PKM2 inhibitor | Potency, µM (titrated, usually from 57.5 µM), usual class: inhibitors | 55 tested, under 10 active | AID 2267 | purified hPK-M2, LDH-coupled NADH fluorescence kinetic
# A number is an active result; . = inactive; ? = inconclusive; / = no result given; [ ] = dose if it differs, or a comment. The entries come from a sample that favours hits as a whole. Calls come from the whole dose curve; as a rule, active = well fitted curve in the direction sought with a large enough effect; inconclusive = small, poorly fitted or top-dose-only effect, or another doubt; inactive = no such curve, though single readings can be large; an effect the other way counts as inactive or inconclusive.
SMILES,PKM2 inhibitor,others
O=C1CCN(Cc2nc(-c3ccc(Cl)cc3)no2)CCN1,.,
CS/C(N)=N/S(=O)(=O)c1ccc(NC(C)=O)cc1,.,
COc1ccc2nc(/N=C/c3c(C)[nH]n(-c4ccc(C)cc4)c3=O)sc2c1,14.1µM,
COc1cc(N2C(=O)C=CC2=O)c(OC)cc1Cl,.,
Cc1cccc(NC(=O)c2cc([N+](=O)[O-])ccc2NCC2CCCO2)n1 (configuration not stated),.,
Clc1ccccc1Nc1nnc(-c2ccncc2)s1,12.6µM,
Cc1cc(C(=O)N2CCCC(C(=O)c3cc(F)ccc3F)C2)c(C)o1 (configuration not stated),.,
CC(C)C(C)NC(=O)COc1ccc(S(=O)(=O)N2CCOCC2)cc1Cl (configuration not stated),.,
COC(=O)[C@@]1(Cc2ccc(F)cc2)[C@H]2c3cc(C(=O)N(C)C)n(CCc4ccc(O)c(O)c4)c3C[C@H]2CN1C(=O)c1ccccc1,.,
Cc1cc(C)c(C#N)c(SCC(=O)Nc2nonc2N)n1,.,
COc1ccc(CNC(=O)C2=CCN(S(=O)(=O)c3ccc(C)cc3)CC2)cc1,.,
Cn1c2ccccc2c2nnc(SCC(=O)Nc3cccc(O)c3)nc21,.[11.5 µM],
Cc1cccc2c1c1ccc3c(c1n2C)C(=O)C=CC3=O,.,
N#C/C(=C\Nc1ccc(Cl)cc1)S(=O)(=O)c1ccccn1,.,
O=S(=O)(c1ccccc1)C1(C2CC(c3ccccc3)=NO2)CC(O)C1 (configuration not stated),.,
Cc1ccc(OCc2nnc(SC(C)C(=O)O)n2-c2ccccc2)cc1 (configuration not stated),.,
Cc1noc(C)c1COc1cccc(C(=O)Oc2ccc3c(c2)OCO3)c1,.,
CN(C)c1ccc(/C=N/NC(=O)c2ccccc2O)o1,.,
Cc1ccc(S(=O)(=O)N(C)CC(=O)N/N=C/c2ccc(C)o2)cc1,.,
O=C1c2ccccc2C(=O)N1Cc1ccc2c(c1)OCO2,.,
O=C(NCc1nnc2c(C(F)(F)F)cc(Cl)cn12)c1cccs1,.,
C(=N\Nc1nc2ccccc2[nH]1)/c1ccccn1,14.1µM,
Cc1cccc(C)c1NC(=O)C1CCCN1S(=O)(=O)c1ccc2c(c1)n(C)c(=O)c(=O)n2C (configuration not stated),.,
O=C1COc2cc(S(=O)(=O)CCC(=O)N3CCCCC3)c(Cl)cc2N1,.,
CN(Cc1ccccc1)C(=O)COC(=O)c1cc(NS(=O)(=O)c2cccs2)ccc1O,.,
SMILES,PKM2 inhibitor,others
O=C(C1CCC1)N1CCc2cc(S(=O)(=O)Nc3ccc4c(c3)OCO4)ccc21,.,
COc1cccc(CNC(=O)C2CCN(S(=O)(=O)c3ccc(Br)s3)CC2)c1,.,
CCN1/C(=C/c2ccc3cc(C)ccc3[n+]2CC)Sc2ccccc21,4.5µM,
O=C1/C(=C/Nc2ccc3c(c2)OCO3)CCc2ccccc21,25µM,
COc1ccc(N=Nc2n(C)c3ccccc3[n+]2C)cc1,13µM,
Cc1ccc(C(=O)/C=C/C(=O)c2ccc(C)cc2)cc1,.,
COc1ccc2c(c1)NC(c1ccc(N(C)C)cc1)c1cccn1-2 (configuration not stated),.,
Clc1nccnc1N/N=C/c1ccc(Br)cc1,14µM,
Cc1ccc(Nc2c(-c3ccc(C)o3)nc3cccc(C)n23)cc1,/,PKM2 inh dose=.;PKM2 FLuc cs=.;PKM2 inh LDH=6.51µM
COc1cccc(OCCn2cc(C(C)=O)c3ccccc32)c1,.,
COc1ccccc1CC(=O)NNS(=O)(=O)c1ccc([N+](=O)[O-])cc1,.,
CC(=O)c1c(C)[nH]c(C(=O)Nc2ccc(F)c(F)c2F)c1C,.,
Cc1cc(C)c2nc(NNC(=O)c3cc(=O)c4ccccc4o3)sc2c1,.,
O=C(O)COc1ccccc1/C=N/NC(=O)CN1CCN(S(=O)(=O)c2ccc(Br)cc2)CC1,.,
CCOc1ccc(C(=O)Nc2cc(C)ccn2)cc1,14.1µM,
CCc1ccc(OCCCC(=O)Nc2ccc(S(N)(=O)=O)cc2)cc1,.,
CCN1CCN(CC(=O)Nc2cc3c(cc2C(C)=O)OCO3)CC1,.,
O=C1C=CC(=O)N1c1ccc(OC(F)F)cc1,.,
Cc1ccc(-n2[nH]c(C)c(/C=N/n3c(C)nc4ccccc4c3=O)c2=O)cc1,12.6µM,
CCOC(=O)c1c(-c2ccc(C)o2)csc1NC(=S)NC(=O)c1cccs1,.,
Cc1ccc(NS(=O)(=O)c2c(C)nc3sccn3c2=O)cc1C,.,
Cc1cccc(N2CCN(C(=O)c3c(Cl)cnn3C)CC2)c1C,.,
Cc1ccc(/C(N)=N/OC(=O)Cc2cccc3ccccc23)cc1,.,
Cn1c(Cn2cnc3ccccc32)nc2ccccc21,.,
Cn1cccc1/C=N/N1CCN(Cc2cccc3ccccc23)CC1,.,
SMILES,PKM2 inhibitor,others
Cc1ccc(NC(=O)C2C3CCCC2C3c2ccccc2)cc1 (configuration not stated),.,
COC(=O)c1cc(-c2ccc(C)o2)nc2ccccc12,.,
Cc1ccc2nc(C)cc(C(=O)N3CCCC(CO)(Cc4ccccc4C)C3)c2c1 (configuration not stated),.,
COc1ccc(C(=O)Nc2c(C)cc(C)cc2C)cc1OC,.,
COc1ccc(Nc2c(-c3ccc(C)o3)nc3ccccn23)cc1,/,PKM2 inh dose=.;PKM2 FLuc cs=.;PKM2 inh LDH=.
CN(C)c1ccc(N/C=C/C(=O)c2ccco2)cc1,14.1µM,
COc1cccc(/C=N/Nc2ncnc3c2[nH]c2ccc(C)cc23)c1OC,.,
O=S(=O)(Nc1ccc2ccccc2n1)c1ccc2c(c1)CCO2,.,
C/C(=N\NC(=O)c1cccc(N/N=C(\C)c2cc(O)ccc2O)c1)c1cc(O)ccc1O,.,
C=CCc1cccc2cc(C(=O)Nc3ccc(S(=O)(=O)Nc4nnc(CC)s4)cc3)c(=O)oc12,.,
Clc1ccc(C2=NNC(=NCc3ccc4c(c3)OCO4)SC2)cc1,.,
OC(CNCCCCNCC(O)C(F)(F)F)C(F)(F)F (configuration not stated),.,
O=C1CCC(=O)N1c1cccc(-c2nc3ccccc3o2)c1,.,
COc1cc(CN2CCNC(=O)C2CC(=O)N(C)Cc2ncc[nH]2)cc(OC)c1 (configuration not stated),.,
Cc1ccc(Nc2c(-c3ccsc3)nc3cccc(C)n23)cc1,/,PKM2 inh dose=.;PKM2 FLuc cs=.;PKM2 inh LDH=?
COc1cc(CN2CCNC(=O)C2CC(=O)N2CCCO2)cc(OC)c1 (configuration not stated),.,
Brc1ccc(-c2nc(-c3ccccn3)no2)o1,18µM,
C(=N\n1cnnc1)/c1ccccn1,.,
Cc1ccc(Nc2c(-c3ccsc3)nc3c(C)cccn23)cc1,/,PKM2 inh dose=.;PKM2 FLuc cs=.;PKM2 inh LDH=?
Cc1ccc(/C=N/N2CCN(C3c4ccccc4-c4ccccc43)CC2)o1,.,
COc1ccc(S(=O)(=O)N2CCN(C(=O)C3CCCO3)CC2)cc1 (configuration not stated),.,
O=C1N(CCCl)c2ccc(Br)cc2C12OCCO2,.,
O=C(Nc1ccc(NC(=S)NC(=O)c2cccs2)cc1)c1ccco1,.,
Fc1ccc(-n2ncc3c(SCc4cccnc4)ncnc32)cc1,.,
Cc1ccc(CNC(=O)C2(CC(C)C)C=CCN2C(=O)c2ccccc2)o1 (configuration not stated),.,
Cn1cccc1CC(=O)N/N=C/C=C/c1ccco1,.,
O=C(NCc1cccc(Cl)c1)N1CCN(S(=O)(=O)c2ccccc2F)CC1,.,
